Source: PubChem (The Scripps Research Institute Molecular Screening Center)
An excerpt weighted towards active compounds, which were near 1.9% of everything screened.
GSTO1 inh: GSTO1 inhibition, counter-screen for RBBP9 inhibitors. P78417. recombinant GSTO1, activity-based probe fluorescence polarization. inhibition, % at 5.96 µM. 1.1% of 300,000 active;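 active = inhibition above the campaign mean inhibition plus 3 SD, cut at about 35% in these data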;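 also: 0% = GSTO1-1 with DMSO and 100% = wells lacking GSTO1-1 enzyme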
Target sequence (P78417 whole entry, looked up): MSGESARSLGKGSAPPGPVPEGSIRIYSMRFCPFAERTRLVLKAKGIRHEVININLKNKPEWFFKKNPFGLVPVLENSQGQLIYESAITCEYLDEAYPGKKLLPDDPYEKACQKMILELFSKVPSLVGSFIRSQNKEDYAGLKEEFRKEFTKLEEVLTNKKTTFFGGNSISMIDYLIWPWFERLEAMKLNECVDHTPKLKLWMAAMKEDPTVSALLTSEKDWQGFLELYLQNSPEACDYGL
LYPLA1 counter: counter-screen for PME1 inhibitors: inhibitors of human LYPLA1. O75608. recombinant LYPLA1, FP-Rh probe fluorescence polarization. inhibition, % at 5.9 µM. 0.16% of 320,000 active;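 active = inhibition above the mean of all tested compounds plus 3 SD, set per campaign, cut at about 14% in these data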;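 also: inhibitors block serine hydrolase probe labeling of LYPLA1 so polarization falls; 0% = enzyme with DMSO and 100% = wells lacking LYPLA1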
PME-1 inh: PME-1 (human) inhibition | Q9Y570 | recombinant PME-1, FP-Rh probe fluorescence polarization | inhibition, % at 5.9 µM | 0.53% of 320,000 active;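 active = inhibition above the campaign mean of all compounds plus 3 SD, cut at about 26% in these data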;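 also: competitive labeling of PME-1 active site by serine hydrolase directed probe; 0% = PME-1 with DMSO and 100% = wells lacking PME-1 enzyme; inhibitors block probe labeling so polarization falls and inhibition rises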
Fam108B inh: counter-screen for RBBP9 inhibitors: inhibitors of mouse Fam108B; recombinant Fam108B, FP-Rh probe fluorescence polarization; inhibition, % at 9.51 µM; 0.33% of 300,000 active;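 active = inhibition above the screen mean inhibition plus 3 SD, computed separately per campaign, cut at about 18% in these data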;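 also: inhibitors lower polarization as less probe binds the enzyme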
LYPLA2 counter: counter-screen for PME1 inhibitors: inhibitors of human LYPLA2; recombinant LYPLA2, FP-Rh probe fluorescence polarization; 0.38% of 320,000 active; inhibition, % at 5.9 µM; O95372;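 active = inhibition above the screen-wide mean plus 3 SD, limit set per campaign, cut at about 26% in these data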;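 also: 0% = LYPLA2 with DMSO and 100% = wells lacking LYPLA2 enzyme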
Target sequence (O95372 whole entry, looked up): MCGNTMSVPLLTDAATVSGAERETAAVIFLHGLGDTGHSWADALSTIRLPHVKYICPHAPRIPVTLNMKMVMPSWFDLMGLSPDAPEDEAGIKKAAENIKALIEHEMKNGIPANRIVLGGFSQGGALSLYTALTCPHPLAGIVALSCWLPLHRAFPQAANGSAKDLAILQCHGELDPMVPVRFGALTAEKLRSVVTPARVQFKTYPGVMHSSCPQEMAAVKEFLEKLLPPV
PREPL inhibitor: inhibitors of human prolyl oligopeptidase-like enzyme PREPL; Q4J6C6; recombinant PREPL, fluorescence polarization activity-based probe; inhibition, % at 5.96 µM; 0.68% of 320,000 active; AID 2751; in the data active = inhibition above about 43%;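 also: 0% = enzyme with DMSO and 100% = wells lacking enzyme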
GSTO1 inh conf: confirmation of human GSTO1 inhibitors; shares compounds with GSTO1 inh; recombinant GSTO1, probe fluorescence polarization; inhibition, % at 5.96 µM; 54% of 2,400 active;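 active = inhibition above the primary screen's cutoff, its mean inhibition plus 3 SD, cut at about 35% in these data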;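 also: loss of polarization as inhibitors block binding of rhodamine sulfonate ester activity probe; 0% = GSTO1 with DMSO and 100% = wells lacking GSTO1 enzyme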
Active calls of the source: *; x = no result shown.

SMILES	GSTO1 inh	LYPLA1 counter	PME-1 inh	Fam108B inh	LYPLA2 counter	PREPL inhibitor	GSTO1 inh conf
CCOC(=O)C1Nc2ccc(C(=O)O)cc2C2C=CCC12 (stereo not given)	27	-14	-39	18	-7	8	x
COC(=O)\C(C(C)=O)=C(/C=C/C=C/C=C/N(C)C)N(C)C	38*	0	-9	1	2	-3	-44
COc1cc(/C=C2\CCCc3c2nc2ccccc2c3C(=O)O)cc(Br)c1O	-2	4	2	1	-1	5	x
CC(=O)Oc1cc(OC(C)=O)c2c(C)cc(=O)oc2c1	53*	1	2	11	-4	11	6
Oc1ccc(-c2csc(Nc3cccc4ccccc34)n2)cc1O	62*	-12	9	2	-10	18	5
CC1(OC(=O)C2CCCC2)C(=O)C=C2C=C(c3ccsc3)N(CCc3ccccn3)C=C2C1=O (stereo not given)	49*	2	6	2	0	27	5
Cc1nnc(N/N=C/c2cc(C)n(-c3ccc(F)cc3)c2C)n1N	50*	-2	2	1	1	11	2
Cc1cccc(NC(=O)CSc2nnc(-c3ccco3)c(-c3ccco3)n2)c1C	42*	-5	0	9	2	8	16
CCOc1cc(/C=C2/C(=O)N(c3ccccc3)N=C2C)ccc1OC(=O)c1cccs1	66*	-5	6	3	1	54*	4
Nc1ccc(N2CCCCC2)cc1N1CCCCC1	57*	1	6	1	-2	38	7
Cc1ccc(/C=C2\C(=O)ON=C2c2ccccc2)o1	1	1	-5	1	-2	-4	x
COc1ccc(NC(=S)N(CCO)Cc2cc3c(C)cc(C)cc3[nH]c2=O)cc1	8	0	6	4	3	-9	x
CCn1c(=O)oc2cc(NC(=O)CCl)ccc21	88*	-4	2	0	-7	-3	92*
O=C(CCNC(=O)c1ccc([N+](=O)[O-])cc1)Nc1cccc(S(=O)(=O)N2CCCCCC2)c1	x	-1	7	x	11	11	x
O=C1C=C(Nc2ccccc2)C(=O)c2ccccc21	32	0	7	3	7	15	x
Oc1ccccc1NCC(O)Cn1ccc2ccccc21 (stereo not given)	66*	-7	25	2	7	45*	7
Cc1nn(CC(=O)Nc2cc(S(=O)(=O)N3CCOCC3)ccc2Cl)c(C)c1[N+](=O)[O-]	x	-3	0	x	-4	8	x
C=CCn1c(NC(=O)c2ccc(Br)o2)c(S(=O)(=O)c2ccccc2)c2nc3ccccc3nc21	65*	0	9	0	3	2	7
O=C1N/C(=C\c2ccc(O)cc2)C(=O)c2ccccc21	75*	0	15	9	5	11	79*
O=c1oc2cc(O)ccc2c2oc3cc(O)ccc3c12	39*	-4	26	9	-5	12	49*
CC(=O)Oc1ccc2c(C)cc(=O)oc2c1	0	1	0	0	3	-8	x
Oc1ccc2ccccc2c1C=Nc1ccc(N2CCOCC2)cc1	41*	-1	1	-1	-3	12	38*
C=CCSC1=N/C(=C\C=C\c2ccco2)C(=O)S1	45*	3	2	16	4	11	19
O=C(c1sc2ccccc2c1Cl)N1CCN(c2ccc(F)cc2)CC1	-7	3	7	2	9	-9	x
CC1(OC(=O)c2ccc(Cl)nc2)C(=O)C=C2C=C(c3ccsc3)OC=C2C1=O (stereo not given)	24	0	-1	5	7	17	x
SMILES	GSTO1 inh	LYPLA1 counter	PME-1 inh	Fam108B inh	LYPLA2 counter	PREPL inhibitor	GSTO1 inh conf
C/C(=N/NC(=O)Cc1cc(=O)[nH][nH]1)c1ccc([N+](=O)[O-])cc1	57*	0	0	-2	-3	5	6
O=C1NC(=O)/C(=C\c2ccc(OCc3cccc([N+](=O)[O-])c3)cc2)N1	-2	0	-4	-2	3	26	x
O=C(Cc1cccc(NC(=O)C2CCN(C(=O)C3CC3)CC2)c1)Nc1cccc(C(=O)N2CCCC2)c1	x	-1	-2	x	0	-6	x
Cc1[nH][nH]c(=O)c1C(c1c(C)[nH][nH]c1=O)c1cn(Cc2cccc3ccccc23)c2ccccc12	55*	-3	16	10	4	11	41*
Cc1cc(=O)[nH]c2c(C)cc(S(=O)(=O)Nc3ccc(O)cc3)cc12	-1	5	12	3	-1	3	x
O=C(OCC(=O)N1CCCC1=O)c1ncc(Cl)c(Cl)c1Cl	1	-3	0	2	-1	17	x
O=C(NNc1cc(N2CCOCC2)nc(N2CCOCC2)n1)c1ccc(Cl)c(Cl)c1	1	3	4	7	-2	43	x
CCN(C(=O)c1cnc(NC(C)C)cc1C(F)(F)F)c1ccc(Cl)cc1Cl	10	-2	17	3	-6	-8	x
CN1CCc2cccc3c2[C@@H]1Cc1ccc(O)c(O)c1-3	94*	-6	15	5	3	14	13
O=C(NCc1ccc2c(c1)OCO2)c1ccc(CS(=O)Cc2ccc(Cl)cc2)o1 (stereo not given)	5	-1	-6	0	0	-3	x
CSc1nncc(/C(C)=N\Nc2ccccc2)n1	38*	-1	1	1	0	8	6
COc1ccc(-c2csc(NC(=O)c3ccccc3F)n2)cc1	-3	-1	-3	-6	2	10	x
O=S1(=O)c2cccc3cccc(c23)N1CCBr	45*	1	1	4	7	3	51*
Cc1ccc(NC(=O)c2cc(CC(C)C)nc3ccccc23)cc1	42*	3	-3	-2	10	-5	4
COC(=O)C1(C)Cc2cc(OC(C)=O)c(OC(C)=O)cc2N1 (stereo not given)	66*	-3	0	3	-8	5	24
CCc1ccc[n+](-c2nc3ccccc3nc2C(=C=[N-])C#N)c1	53*	-7	-9	-6	-10	0	42*
COC(=O)Cc1cc(OC)c(OC)cc1S(=O)(=O)N(C)C	7	3	-4	-1	4	17	x
C=CCN1C=C2C(=O)C(C)(OC(=O)C3CCCC3)C(=O)C=C2C=C1c1ccsc1 (stereo not given)	41*	0	0	5	-1	40	5
COCCOC(=O)c1c(N)n(CCCN2CCOCC2)c2nc3ccccc3nc12	7	-1	7	1	0	-1	x
CCN(CC(=O)Nc1cc(Cl)ccc1-n1cncn1)Cc1nc2ccccc2c(=O)[nH]1	x	-2	0	x	1	-15	x
NS(=O)(=O)c1ccc(CCNC(=O)c2ccc([N+](=O)[O-])s2)cc1	50*	-1	-1	-3	-1	16	7
Cc1ccc(SCCc2cc[n+](CC(=O)c3ccccc3)cc2)cc1	2	2	-1	-2	1	34	x
CCc1cccc(NC(=O)CSC2=NS(=O)(=O)c3ccccc32)c1	55*	-1	-2	-4	1	-5	1
Cc1cc(C)c(C#N)c(SCC(=O)Nc2c(C)n(C)n(-c3ccccc3)c2=O)n1	x	x	x	x	x	10	x
